Experimental data from PubChem BioAssay AID1159580 (chemical genetic matrix, 2015).
Screen size: about 5,500 compounds; about 2,000 (36%) were called active. About 18% were inconclusive and are not listed. Cut-off read from the data, not from the text of the source: active = normalized growth mostly below about 0.91 (no sharp cut-off); inconclusive = no clear call, values can overlap the other calls; inactive = mostly above about 0.92. Some of the results follow.

Assay: chemical genetic growth profiling, strain panel (AID 1159580);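 note: tested at 20 µM; growth read once vehicle control cultures reached saturation at 30 °C; 1 = growth at the plate median or of vehicle wells; lower values mean less growth of the strain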
Conditions: growth OD

Measured: normalized growth

C=C1CCC2C(CC2(C)C)C(=O)CCC1O (stereo unspecified)
inactive: S. cerevisiae deletion strains, locus YJL168C, strain set2, stronger effect = lower value 1.01 | S. cerevisiae deletion strains, locus YJL187C, strain SWE1 (second series), stronger effect = lower value 1.06 | S. cerevisiae deletion strains, locus YJL187C, strain SWE1, stronger effect = lower value 0.993 | S. cerevisiae deletion strains, locus YJR066W, strain TOR1, stronger effect = lower value 0.949 | S. cerevisiae deletion strains, locus YKL009W, strain mrt4, stronger effect = lower value 1.02 | S. cerevisiae deletion strains, locus YKL068W, stronger effect = lower value 1 | S. cerevisiae deletion strains, locus YKL085W, strain MDH1 (second series), stronger effect = lower value 0.993 | S. cerevisiae deletion strains, locus YKL085W, strain MDH1, stronger effect = lower value 0.993 | S. cerevisiae deletion strains, locus YKL160W, strain elf1, stronger effect = lower value 0.982 | S. cerevisiae deletion strains, locus YKR001C, strain vps1, stronger effect = lower value 1.02 | S. cerevisiae deletion strains, locus YKR026C, strain gcn3, stronger effect = lower value 1 | S. cerevisiae deletion strains, locus YKR091W, strain srl3, stronger effect = lower value 0.988 | S. cerevisiae deletion strains, locus YLL001W, strain dnm1, stronger effect = lower value 0.954 | S. cerevisiae deletion strains, locus YLL026W, stronger effect = lower value 1 | S. cerevisiae deletion strains, locus YLL041C, strain sdh2, stronger effect = lower value 0.987 | S. cerevisiae deletion strains, locus YLR027C, strain aat2, stronger effect = lower value 0.996 | S. cerevisiae deletion strains, locus YLR039C, strain RIC1, stronger effect = lower value 1.04 | S. cerevisiae deletion strains, locus YLR058C, strain SHM2, stronger effect = lower value 1.04 | S. cerevisiae deletion strains, locus YLR102C, strain apc9, stronger effect = lower value 1.01 | S. cerevisiae deletion strains, locus YLR113W, strain HOG1, stronger effect = lower value 1.01 | S. cerevisiae deletion strains, locus YLR221C, strain rsa3, stronger effect = lower value 1.04 | S. cerevisiae deletion strains, locus YLR258W, strain gsy2, stronger effect = lower value 0.993 | S. cerevisiae deletion strains, locus YLR262C, strain YPT6 (second series), stronger effect = lower value 1.01 | S. cerevisiae deletion strains, locus YLR268W, strain sec22, stronger effect = lower value 1 | S. cerevisiae deletion strains, locus YLR320W, strain mms22, stronger effect = lower value 1.06 | S. cerevisiae deletion strains, locus YLR342W, strain FKS1, stronger effect = lower value 0.997 | S. cerevisiae deletion strains, locus YLR357W, strain rsc2, stronger effect = lower value 0.981 | S. cerevisiae deletion strains, locus YLR370C, strain arc18, stronger effect = lower value 1 | S. cerevisiae deletion strains, locus YLR371W, strain rom2, stronger effect = lower value 1.02 | S. cerevisiae deletion strains, locus YLR384C, strain iki3, stronger effect = lower value 1.01 | S. cerevisiae deletion strains, locus YLR418C, strain cdc73, stronger effect = lower value 1.05 | S. cerevisiae deletion strains, locus YML016C, strain PPZ1, stronger effect = lower value 1.02 | S. cerevisiae deletion strains, locus YML032C, strain rad52, stronger effect = lower value 1.01 | S. cerevisiae deletion strains, locus YML120C, strain ndi1, stronger effect = lower value 0.965 | S. cerevisiae deletion strains, locus YML124C, strain tub3, stronger effect = lower value 1.01 | S. cerevisiae deletion strains, locus YMR058W, strain fet3, stronger effect = lower value 0.98 | S. cerevisiae deletion strains, locus YMR078C, strain ctf18, stronger effect = lower value 1.01 | S. cerevisiae deletion strains, locus YMR125W, strain sto1, stronger effect = lower value 0.973 | S. cerevisiae deletion strains, locus YMR129W, stronger effect = lower value 1.01 | S. cerevisiae deletion strains, locus YMR205C, strain PFK2, stronger effect = lower value 0.955 | S. cerevisiae deletion strains, locus YMR223W, strain ubp8, stronger effect = lower value 1.03 | S. cerevisiae deletion strains, locus YMR231W, strain pep5, stronger effect = lower value 1.01 | S. cerevisiae deletion strains, locus YMR307W, strain GAS1, stronger effect = lower value 1.07 | S. cerevisiae deletion strains, locus YNL067W, strain RPL9B, stronger effect = lower value 1.03 | S. cerevisiae deletion strains, locus YNL071W, strain lat1, stronger effect = lower value 0.992 | S. cerevisiae deletion strains, locus YNL128W, strain TEP1, stronger effect = lower value 0.993 | S. cerevisiae deletion strains, locus YNL183C, strain NPR1, stronger effect = lower value 0.968 | S. cerevisiae deletion strains, locus YNL209W, strain ssb2, stronger effect = lower value 0.987 | S. cerevisiae deletion strains, locus YNL233W, strain BNI4, stronger effect = lower value 1.05 | S. cerevisiae deletion strains, locus YNL248C, strain rpa49, stronger effect = lower value 1.01 | S. cerevisiae deletion strains, locus YNL250W, strain rad50, stronger effect = lower value 1.05 | S. cerevisiae deletion strains, locus YNL271C, strain bni1, stronger effect = lower value 1.01 | S. cerevisiae deletion strains, locus YNL298W, strain CLA4, stronger effect = lower value 1.03 | S. cerevisiae deletion strains, locus YNL307C, strain MCK1, stronger effect = lower value 1.03 | S. cerevisiae deletion strains, locus YNL322C, strain KRE1 (second series), stronger effect = lower value 0.974 | S. cerevisiae deletion strains, locus YNL322C, strain KRE1, stronger effect = lower value 0.991 | S. cerevisiae deletion strains, locus YNR049C, strain mso1, stronger effect = lower value 0.995 | S. cerevisiae deletion strains, locus YNR052C, strain pop2, stronger effect = lower value 1.03 | S. cerevisiae deletion strains, locus YOL012C, strain htz1 0.879 | S. cerevisiae deletion strains, locus YOL147C, strain pex11, stronger effect = lower value 1 | S. cerevisiae deletion strains, locus YOR001W, strain rrp6, stronger effect = lower value 1.02 | S. cerevisiae deletion strains, locus YOR061W, strain CKA2, stronger effect = lower value 1.02 | S. cerevisiae deletion strains, locus YOR069W, strain VPS5, stronger effect = lower value 1.01 | S. cerevisiae deletion strains, locus YOR070C, strain gyp1, stronger effect = lower value 1.02 | S. cerevisiae deletion strains, locus YOR080W, strain dia2, stronger effect = lower value 0.995 | S. cerevisiae deletion strains, locus YOR083W, strain WHI5, stronger effect = lower value 0.988 | S. cerevisiae deletion strains, locus YOR106W, strain vam3, stronger effect = lower value 0.961 | S. cerevisiae deletion strains, locus YOR136W, strain idh2, stronger effect = lower value 1.01 | S. cerevisiae deletion strains, locus YOR144C, strain elg1, stronger effect = lower value 1 | S. cerevisiae deletion strains, locus YOR184W, strain ser1, stronger effect = lower value 0.989 | S. cerevisiae deletion strains, locus YOR231W, strain MKK1, stronger effect = lower value 0.994 | S. cerevisiae deletion strains, locus YOR265W, strain rbl2, stronger effect = lower value 0.992 | S. cerevisiae deletion strains, locus YOR270C, strain vph1, stronger effect = lower value 0.986 | S. cerevisiae deletion strains, locus YOR290C, strain snf2, stronger effect = lower value 0.956 | S. cerevisiae deletion strains, locus YOR316C, strain cot1, stronger effect = lower value 1.03 | S. cerevisiae deletion strains, locus YPL051W, strain arl3, stronger effect = lower value 1 | S. cerevisiae deletion strains, locus YPL078C, strain atp4, stronger effect = lower value 0.946 | S. cerevisiae deletion strains, locus YPL106C, strain sse1, stronger effect = lower value 0.958 | S. cerevisiae deletion strains, locus YPL240C, strain hsp82, stronger effect = lower value 0.998 | S. cerevisiae deletion strains, locus YPL256C, strain CLN2, stronger effect = lower value 1.02 | S. cerevisiae deletion strains, locus YPR119W, strain clb2, stronger effect = lower value 1.02 | S. cerevisiae deletion strains, locus YPR141C, strain kar3, stronger effect = lower value 1.01 | S. cerevisiae deletion strains, locus YPR163C, strain tif3, stronger effect = lower value 1.02 | S. cerevisiae deletion strains, locus YPR167C, strain met16, stronger effect = lower value 1.02 | S. cerevisiae deletion strains, strain wtn01, stronger effect = lower value 1.01 | S. cerevisiae strains, strain wild type, stronger effect = lower value 0.989
